The source of these data is PubChem BioAssay AID493169 (National Center for Advancing Translational Sciences (NCATS), 2011).

The assay is described as follows: CHOP2 Reporter Counterscreen Assay for Inhibitors of Ubiquitin-specific Protease USP2a.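 Further: activated enterokinase alone at 50 pM in a cell-free format rather than USP2a or CHOP2; nearly all actives have a fitted effect of over 55% in size.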 Put shortly:
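Cell-free counterscreen with pre-activated enterokinase alone (50 pM final) in 20mM Tris-HCl pH 8.0, 2mM CaCl2, 2mM beta-mercaptoethanol, 0.05% CHAPS; compound preincubation 30 min RT, reporter substrate 25nM final, fluorescence read after 10 min (Ex 485/Em 531).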
A general note: A counterscreen serves to expose hits that act by an unwanted route or on another target.

SMILES strings stand for the structures. Inconclusive results are not listed. Where a call stands in place of a potency, no number is given. The source made the active and inactive calls. The call rests on the fitted dose curve; in most records, active means well fitted inhibition curve with a large enough effect; inconclusive means small, poorly fitted or top-dose-only effect; inactive means flat fitted curve, though single readings scatter.
Potency means the concentration at half of the fitted maximal effect.

For `C=C(CCC(=O)c1ccccc1)C(=O)c1ccccc1`, the Potency entry was “inactive”. Turning to `COc1ccccc1NC(=O)N1CCN(c2ccccn2)CC1`, the Potency result is “inactive”.

`Cc1ccc(C)c(S(=O)(=O)N2CCN(C(=O)/C=C/c3ccco3)CC2)c1`: the Potency is 11.2 µM (active). Next, `CCn1cc(C(=O)N2CCOCC2)c(=O)c2cc(S(=O)(=O)N(C)C)ccc21`: “inactive”; `COC(=O)c1ccc(CSc2ncnc3ccccc23)o1`: “inactive”; `CCCSCCCNC(=O)CC1Oc2ccccc2NC1=O` (stereo not given): “inactive”. In the case of `COc1ccc2[nH]c(=O)c(CN(Cc3ccco3)Cc3nnnn3Cc3ccccc3)cc2c1`, the Potency result is “inactive”. As to `CC(C)(C)C1C=C(Sc2ccccc2)C(=O)O1` (stereo not given), the Potency result is “inactive”. For the compound `Cc1noc(C)c1NC(=O)Nc1ccc2c(c1)C(=O)N([C@H](C)CO)C[C@H](C)[C@@H](CN(C)S(=O)(=O)c1ccccc1)O2`, the Potency entry is “inactive”. `CC1Cc2ccccc2N1C(=O)Cn1c(=O)oc2cc(S(=O)(=O)NC3CCCC3)ccc21` (stereo not given): the Potency entry was “inactive”. Regarding `Cc1cc(C)cc(OCC(=O)Nc2ccc(N3CCCC3)cc2)c1`, the Potency is 10 µM (active). Turning to `Cc1noc(NS(=O)(=O)c2ccc(N3CC(O)=C(c4ccccc4)C3=N)cc2)c1C`, the Potency entry was “inactive”. Regarding `CCC/C(O)=C1\C(=O)CC(C)(C)CC1=Nc1ccc(OC)cc1OC`, the Potency entry was “inactive”. As to `CSc1cccc(NC(=O)c2ccccc2N(C)S(C)(=O)=O)c1`, the Potency result was “inactive”.

Take `Cn1c(=O)[nH]c(=O)c2c1nc(NCc1ccccc1)n2CCCc1ccccc1`: the Potency entry was “inactive”. For `CCOc1ccccc1N1C(=O)CC(Nc2ccc(N3CCOCC3)cc2)C1=O` (stereo not given), the Potency result is “inactive”. For the compound `c1coc(CNc2nc(-c3cccs3)cs2)c1`, the Potency entry is “inactive”.

As to `Cc1[nH]c2ccccc2c1C(c1ccccn1)c1c(C)[nH]c2ccccc12`, the Potency entry is “inactive”. To `Cc1ccc(C)n1NC(=O)c1ccccc1O` belongs “inactive”; to `C=CC#CC[N+]1(CC#Cc2ccccc2)CCOCC1`, 2.24 µM (active).

With `CNC(=O)NC(=O)CSc1ccc(NC(C)=O)cc1`, the Potency result is “inactive”. For `O=C(COC(=O)c1c2c(nc3ccccc13)/C(=C/c1ccco1)CC2)NC1CCCC1`, the Potency is 2 µM (active). Regarding `CCCCC1CCC(C(=O)Nc2ccc(S(=O)(=O)Nc3nccs3)cc2)CC1` (stereo not given), the Potency result is “inactive”. In the case of `N#Cc1c(-c2cccs2)nc(SCc2ccc(Cl)cc2)[nH]c1=O`, the Potency result is “inactive”. Take `COc1ccccc1N1C(=O)CC(N2CCc3ccccc32)C1=O` (stereo not given): the Potency entry was “inactive”. As to `COc1ccc2[nH]c(=O)c(CN(C3CCCCC3)C(c3nnnn3Cc3ccco3)C(C)C)cc2c1` (stereo not given), the Potency was 10 µM (active). As to `CCC(=O)Nc1c2c(nn1-c1ccc(F)cc1)CS(=O)C2` (stereo not given), the Potency result is “inactive”. `N#CC(c1ccccc1)c1ccc(C(=O)c2ccc(F)cc2)cc1` (stereo not given): the Potency result is “inactive”. Regarding `Cc1ccc2[nH]c3c(c2c1)CN(C(=O)CN1CCSCC1)CC3`, the Potency entry was “inactive”. `O=C(NCC(c1cccnc1)N1CCN(c2ccc(F)cc2)CC1)OCc1ccccc1` (stereo not given): the Potency entry was “inactive”. Take `C[C@H](CO)N1C[C@H](C)[C@@H](CN(C)S(=O)(=O)c2cccs2)Oc2c(NC(=O)Nc3ccc4c(c3)OCO4)cccc2C1=O`: the Potency result was “inactive”. As for `COc1cc2c(ccc3cc(OC)c(OC)c(O)c32)cc1O`, the Potency was 5.62 µM (active). Take `Oc1ccccc1/C=N/Nc1ncc(Br)cn1`: the Potency result was “inactive”.

As to `CCOC(=O)N1CCN(C(=O)CN(c2ccc(Oc3ccccc3)cc2)S(C)(=O)=O)CC1`, the Potency result is “inactive”. Turning to `Cc1ccc(NC(=O)CSc2nnc(COc3ccc(C#N)cc3)n2-c2ccccc2)cc1C`, the Potency result is “inactive”. `C=CCn1c(O)c(C(CC)=NCCN2CCOCC2)c(=O)[nH]c1=O`: the Potency result is “inactive”. As for `O=C(Nc1ncccc1Cl)c1cccc(F)c1`, the Potency entry is “inactive”.

Turning to `O=C(NC1CCCCC1)C(c1ccco1)N(Cc1ccco1)C(=O)c1ccco1` (stereo not given), the Potency result is “inactive”.

On to `Cc1cc(C(=O)CSc2nnc(Nc3ccccc3F)s2)c(C)n1CC1CCCO1` (stereo not given), for which the Potency result was “inactive”. With `CCOC(=O)c1[nH]c2ccc(OC)cc2c1NC(=O)CCN1CCC(C)CC1`, the Potency entry is “inactive”. For `COc1ccc(C(=O)CSc2nnc(-c3ccco3)c(-c3ccco3)n2)cc1`, the Potency was 6.31 µM (active).

As to `CC1CC(C)CN(C(=O)CSc2nnc(-c3ccc(Cl)cc3)o2)C1` (stereo not given), the Potency result is “inactive”. To `CC(C)C(=O)Nc1ccc(C(=O)N2CCCCCC2)cc1` belongs “inactive”.

`O=c1/c(=C/c2ccco2)sc2n1CN(c1cccc(Br)c1)CN=2`: the Potency result was “inactive”.

On to `COc1ccc(-n2c(=S)[nH]c3cc(C(=O)Nc4cc(OC)c(OC)c(OC)c4)ccc3c2=O)c(OC)c1`, for which the Potency entry was “inactive”. With `CC1CCN(c2ccc3c(c2)S(=O)(=O)c2cccc(C(=O)NC4CC4)c2C3=O)CC1`, the Potency result is “inactive”. Regarding `COc1cccc(C(=O)NC(C)c2ccc(-c3ccccc3)cc2)c1OC` (stereo not given), the Potency result is “inactive”. Regarding `Cc1ccccc1N=C1NC(=O)CS1`, the Potency entry was “inactive”. For `O=C(CCCN1C(=O)c2ccccc2C1=O)NC1=NCCS1`, the Potency entry was “inactive”. On to `CCOC(=O)c1c(C)[nH]c(C(=O)COC(=O)CSC)c1C`, for which the Potency result was “inactive”. Consider `O=C1CS/C(=C/C(=O)c2ccccc2)N1`, for which the Potency entry was “inactive”. To `CC(C)(C)[C@H]1COC(=O)[C@@H](Cc2ccc(F)cc2)C/C=C\C[C@@H](CC(=O)N[C@@H](CO)Cc2ccccc2)C(=O)N1` belongs “inactive”; to `O=C(COc1ccccc1)NCCSc1ccccc1`, “inactive”. On to `COc1ccc(Cl)cc1S(=O)(=O)Nc1cccc(C(=O)O)c1`, for which the Potency result is “inactive”. Turning to `Cn1c(=O)c(C(=O)Nc2ncccc2O)c(O)c2ccccc21`, the Potency was 10 µM (active). Next, `O=C(Nc1ccc(N2CCCC2)cc1)c1cccc(-c2cc3ccccc3oc2=O)c1`: “inactive”; `CCOC(=O)c1ccc(NC(=O)C2=C(C)Nc3nc(CCCO)nn3C2c2cccc(C)c2)cc1` (stereo not given): “inactive”. In the case of `CN(c1cccc(NC(=O)Nc2cccc(Cl)c2)c1)S(C)(=O)=O`, the Potency result is “inactive”. For `O=C(C[n+]1cccc(C(=O)N/N=C/c2ccc(Br)cc2)c1)c1ccccc1`, the Potency entry is “inactive”. `COC(=O)CC1Oc2ccc(C)cc2NC1=O` (stereo not given): the Potency entry is “inactive”. On to `NS(=O)(=O)c1ccc(NC(=O)/C=C/c2cn(-c3ccccc3)nc2-c2cccc(Cl)c2)cc1`, for which the Potency entry was “inactive”.

On to `Cc1ccccc1NC(=O)CSc1nnc(-c2ccco2)c(-c2ccco2)n1`, for which the Potency result was “inactive”.

In the case of `CCOC(=O)c1[nH]c2ccc(OC)cc2c1NC(=O)CCN1CCCC(C)C1` (stereo not given), the Potency result was “inactive”. On to `NC(=O)CC(NC(=O)Cc1ccc(Br)cc1)c1ccc(N2CCC(Cc3ccccc3)CC2)c([N+](=O)[O-])c1` (stereo not given), for which the Potency result is “inactive”. Next, `CC(C(=O)Nc1ccc(C(=O)O)c(O)c1)N1C(=O)/C(=C\c2ccco2)SC1=S` (stereo not given): 7.94 µM (active); `O=C(CN1CCC(O)CC1)N1c2ccccc2C=Cc2ccccc21`: “inactive”; `Nc1cc(N)nc(SCC(=O)N2CCCCC2)n1`: “inactive”. To `CCOc1ccc(Cn2nnc(C(=O)NCc3ccccc3)c2N)cc1` belongs “inactive”; to `CCOc1ccc(NC(=O)CSc2nnc(Cn3c(=O)sc4ccccc43)n2C)cc1`, “inactive”; to `CN=c1scc(-c2ccccc2F)n1/N=C/c1ccc(O)c(O)c1O`, 10 µM (active).

Turning to `COc1ccc(-c2nnn(CC(=O)N3CCOCC3)n2)cc1`, the Potency entry was “inactive”.

For the compound `N#CCc1ccc(NC(=O)/C=C/c2ccc([N+](=O)[O-])o2)cc1`, the Potency is 10 µM (active). To `CNc1nc(OCCNC(=O)Nc2ccccc2)nc(N2CCOCC2)n1` belongs “inactive”; to `CCc1sc(/C=C(/C#N)C(N)=S)cc1[N+](=O)[O-]`, “inactive”. On to `Cc1ccc(N2CCN(C(=O)CCc3nc4ccccc4[nH]3)CC2)c(C)c1`, for which the Potency entry is “inactive”. With `O=C(NCCCN1CCCC1=O)c1cccc(N2CCCC2=O)c1`, the Potency entry is “inactive”.

As to `COc1ccc(-n2c(SCC(=O)N3CCN(c4ccccc4)CC3)nc3c(c2=O)SCC3)cc1`, the Potency entry was “inactive”. Take `O=C(Nc1nnc(SCC(=O)N2CCCC2)s1)C1CC(=O)N(c2ccc(F)cc2)C1` (stereo not given): the Potency is 10 µM (active).

For the compound `Cc1ccc(S(=O)(=O)N2[C@@H](c3ccccc3F)C(C(=O)O)=CC[C@H]2c2ccc(Cl)c(Cl)c2)cc1`, the Potency result is “inactive”. For the compound `Cc1ccccc1OCc1nc2ccccc2c(=O)n1N`, the Potency entry was “inactive”.
